Data on 51 molecules can be found in PubChem BioAssay AID686979 (National Center for Advancing Translational Sciences (NCATS), 2013).

In all, about 420,000 compounds went through this assay and about 50,000 (12%) were called active. Roughly 26% stayed inconclusive and do not appear here. Only a selection was taken, and actives are over-represented in it overall. A number with no mark means an inactive call. Calls come from the whole dose curve; as a rule, active = well fitted inhibition curve with a large enough effect; inconclusive = small, poorly fitted or top-dose-only effect; inactive = flat fitted curve, though single readings scatter.
% is set by controls: 0 for no effect and ±100 for the full control effect; potency is the fitted concentration of half-maximal effect.

The assay is described as follows: qHTS for Inhibitors of human tyrosyl-DNA phosphodiesterase 1 (TDP1): qHTS in cells in presence of CPT. Note: nearly all actives have a fitted effect of over 55% in size. Conditions: chicken DT40 Tdp1-/-;hTDP1 cells + 20 nM CPT, ATP luminescence, 48 h; series mostly up to 46.2 µM; activity change, negative = growth inhibition: at the top concentration. A digest of the protocol:
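Cell growth measured by CellTiter-Glo luminescence after a minimum 48 h, 37 C compound exposure with 20 nM CPT in Tdp1-knockout DT40 cells stably expressing hTDP1, seeded 400/well; qHTS titration format.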
As to `Cc1cccc(NC(=O)CSc2nc3c(c(=O)[nH]2)CCCC3)c1C`, the “activity change, negative = growth inhibition” value was -21.3%.
For `CCc1ccnc(NC(=O)Nc2ccc(OCc3ccccc3)cc2)c1`, the “activity change, negative = growth inhibition” value was -10.7%.
Take `Oc1ccc(Br)cc1C1C=C(c2ccc3c(c2)OCO3)NC(c2ccc(Cl)cc2)N1` (stereo unspecified): the Potency was 7.08 µM (active).
Consider `COc1ccc(/C=C/C(=O)Nc2ccc(C34CC5CC(CC(O)(C5)C3)C4)cc2)cc1OC`, for which the Potency is 2.31 µM (active).
Consider `Cc1cc(=O)oc2ccc(OCC(=O)O)cc12`, for which the “activity change, negative = growth inhibition” value was 2.43%.
Still for that read-out and setting: the same measure for `NC(=O)C1CCN(C(=O)/C(=C/c2ccco2)NC(=O)c2ccccc2)CC1`: 14.3%.
For the molecule `CC(=O)NS(=O)(=O)c1ccc2c(c1)Cc1cc(S(=O)(=O)NC(C)=O)ccc1-2`, the “activity change, negative = growth inhibition” value was -22.8%.
In the case of `CC(C)(C)c1ccc(C(=O)Nc2ccc3c(c2)CCCN3C(=O)c2cccs2)cc1`, the Potency was 5.8 µM (active).
In the case of `CN(Cc1ccco1)S(=O)(=O)c1nnc(NC(=O)c2ccccc2)s1`, the “activity change, negative = growth inhibition” value was -19.4%.
The same measure, in the same setting: the same measure for `Cn1cc(CCC(=O)NCc2ccc3c(c2)OCO3)c2ccccc21`: -17.6%; for `COC(=O)CC1=NN(c2ccccc2)C(=O)C1`: 6.54%.
Still for that read-out and setting: under `O=C(CN1CCCCCC1)Nc1c(Cl)cc(Cl)cc1Cl` stands -25.1%; under `Cn1cc(/C=C/C(=O)N2CCCC(C(=O)c3ccc(C(F)(F)F)cc3)C2)cn1` (stereo unspecified), 8.27%; under `Cn1cncc1COC(=O)c1ccc(Cl)cc1`, -14.8%.
On to `Oc1ccc(N=Cc2c(O)ccc3ccccc23)cc1`, for which the “activity change, negative = growth inhibition” value was -23.8%.
On the same count and under the same terms, the same measure for `O=C1CN(C(=O)COC(=O)/C=C/c2ccc(F)cc2)c2ccccc2N1`: 18%.
The same measure, in the same setting: under `COc1ccc(-c2cc(=O)oc3cc(OCC(=O)N(C)C4CCS(=O)(=O)C4)ccc23)cc1` (stereo unspecified) stands -10.4%; under `CCOc1ccc(NC(=O)Cn2c(C)ccc(C#N)c2=O)cc1`, -0.0068%.
On the same count and under the same terms, under `CCCCN1CC(COCc2ccccc2)OCCS1(=O)=O` (stereo unspecified) stands 6.67%.
On to `O=S(=O)(c1ccc(F)cc1)N1CCN(Cc2ccccc2C(F)(F)F)CC1`, for which the “activity change, negative = growth inhibition” value is -16%.
Same read-out and setting: the same measure for `CC(C)Oc1ccc(C(CC(=O)N2CCOCC2)C(C)C)cc1` (stereo unspecified): -3.05%.
On the same count and under the same terms, under `O=C(NCCN1CCOCC1)c1cccc(S(=O)(=O)Nc2ccc(F)cc2)c1` stands -5.32%; under `CN(C)C1CN(Cc2cn(Cc3ccccc3)nn2)S(=O)(=O)C1` (stereo unspecified), -11.9%.
On to `CC1=C(C(=O)Nc2ccccc2)C(c2ccc(C)cc2)n2nc(SCc3ccccc3C)nc2N1` (stereo unspecified), for which the “activity change, negative = growth inhibition” value was 3.41%.
Still for that read-out and setting: the same measure for `NC(=O)C1CCN(C(=O)c2ccc(F)c(S(=O)(=O)N3CCOCC3)c2)CC1`: 8.19%; for `Cc1ccc2[nH]c(=O)c(CC=C(Cl)Cl)c(C)c2c1`: -6%.
As for `COc1cc(NC(=O)c2nc3ccccc3nc2C)cc(OC)c1OC`, the “activity change, negative = growth inhibition” value was -29.3%.
Consider `C(=Nc1ccc(/C=C/c2ccnc3ccccc23)cc1)c1cc2c3c(c1)CCCN3CCC2`, for which the Potency is 11.2 µM (active).
On to `O=C(Nc1ccc(-c2cscn2)cc1)C1CCCN(Cc2ccc(CO)o2)C1` (stereo unspecified), for which the “activity change, negative = growth inhibition” value was -16.9%.
`O=C(N/N=C/c1cc2c(cc1Br)OCO2)C1COc2ccccc2O1` (stereo unspecified): the “activity change, negative = growth inhibition” value is -12.4%.
Take `CCn1c(SCC(=O)NNC(=O)c2ccc(OC)cc2)nnc1C(C)C`: the “activity change, negative = growth inhibition” value was -2.01%.
For `COc1ccc(-c2noc(CN(C)S(=O)(=O)c3ccc(C)cc3)n2)cc1`, the Potency was 16.4 µM (active).
As for `CC(=O)CCC(=O)c1ccc2ccccc2c1`, the “activity change, negative = growth inhibition” value is 5.57%.
Same read-out and setting: under `CC(C)OCCCNC(=O)c1ccc(C2SCC(=O)N2Cc2ccco2)cc1` (stereo unspecified) stands -1.03%; under `Brc1ccccc1C1N=C(c2ccccc2)NO1` (stereo unspecified), 9.11%; under `Cc1sc2ncnc(SCC(=O)NC3CCS(=O)(=O)C3)c2c1C` (stereo unspecified), 0.145%.
On to `CC(C)Cc1ccc(C(C)C(=N)N)cc1` (stereo unspecified), for which the Potency is 7.31 µM (active).
In the case of `Cc1cccc(C(C)C)c1NC(=O)COC(=O)C1CC(=O)N(Cc2ccccc2)C1` (stereo unspecified), the “activity change, negative = growth inhibition” value was -15.7%.
Regarding `CCOC(=O)C1CCN(c2ncnc3c2c(-c2ccccc2)cn3-c2cccc(C)c2)CC1`, the Potency was 18.4 µM (active).
Regarding `O=C(Cc1ccc(S(=O)(=O)N2CCOCC2)s1)N1CCN(c2ccc(C(F)(F)F)cc2[N+](=O)[O-])CC1`, the Potency was 14.6 µM (active).
With `COc1ccccc1OCC(=O)Nc1ccccc1C(=O)NC1CC1`, the “activity change, negative = growth inhibition” value was 17%.
On the same count and under the same terms, under `COc1cc(OC)cc(C(=O)Nc2ccc(S(=O)(=O)Nc3cc(C)on3)cc2)c1` stands -1.33%.
As to `CCN(CC)CCN1C(=O)C(=O)/C(=C(/O)c2ccc(OC)c(OC)c2)C1c1ccccn1` (stereo unspecified), the “activity change, negative = growth inhibition” value was 0.331%.
Consider `C/C(CC(=O)Nc1ccc(N(C)C)cc1)=N\NC(=O)c1ccccc1F`, for which the “activity change, negative = growth inhibition” value is -17.5%.
As for `O=C(CSc1cccc2cccnc12)N/N=C/c1cccnc1`, the Potency is 23.1 µM (active).
Regarding `Cc1cc(F)ccc1S(=O)(=O)Nc1ncnc2scc(-c3ccc(F)cc3)c12`, the “activity change, negative = growth inhibition” value is 19.5%.
On to `CCn1c(SCc2ccccc2)nc2cc(OC)c(OC)cc2c1=O`, for which the “activity change, negative = growth inhibition” value was -16%.
In the case of `CC(=O)N1CCC2(CCCN(c3ncccn3)C2)CC1`, the “activity change, negative = growth inhibition” value is 12.2%.
The same measure, in the same setting: the same measure for `O=C(Nc1ccc2ccccc2c1)/C(=C\c1ccc2c(c1)OCO2)NC(=O)c1ccco1`: 1.81%.
For the molecule `CN(C)C(=O)c1ccc(NC(=O)c2ccccc2-c2ccccc2)cc1`, the “activity change, negative = growth inhibition” value is 21.7%.
Take `CCn1c2ccccc2c2cc(NC(=O)CNC)ccc21`: the “activity change, negative = growth inhibition” value is 1.65%.
